Measured values from PubChem BioAssay.
The source made the active and inactive calls.

Legend:
[1] = system: PRMT1 (protein arginine N-methyltransferase 1); experiment: small molecules binding arginine methyltransferase PRMT1 – biochemical, small-molecule microarray, 635 nm fluorescence, primary screen (AID 1088); details: higher = more signal;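 note: binding of Prmt1 protein to compounds spotted on small-molecule microarray slides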
[2] = growth effects on S. cerevisiae YJM789 – YJM789 clinical isolate, OD600, 24 h, basal, primary screen (AID 1089); details: higher = more signal, called active from +8 up or from −8 down;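 note: growth of clinical yeast isolate S. cerevisiae YJM 789 seeded 1000 cells per well; test concentration not given here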
[3] = S. pombe growth modifiers, basal conditions – strain 972, OD600, 24 h, no modulator, primary screen (AID 1090);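 note: basal condition with compound alone and no growth modifier present; test concentration not given here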; details: S. pombe 972 growth, higher = more signal, called active from +8 up or from −8 down
[4] = budding yeast growth modifiers under rapamycin – strain BY4716, OD600, 96 h, primary screen (AID 1091); note: test concentration not given here; details: S. cerevisiae BY4716 + rapamycin, higher = more signal, called active from +8 up or from −8 down
[5] = target: Torsin-1A-interacting protein 2 (Homo sapiens) (UniProt Q8NFQ8); experiment: small molecules binding lysate-expressed LULL1 – cell lysate, human LULL1 lysate, 635/667 nm fluorescence, primary screen (AID 1092); details: small-molecule microarray, hLULL1 lysate binding, 635 nm fluorescence; higher = more signal;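 note: probe is lysate of COS7 cells overexpressing human LULL1; score merges per-feature 667 nm fluorescence with signal-to-noise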
Chain of Torsin-1A-interacting protein 2 (Homo sapiens) (Q8NFQ8 whole entry, looked up): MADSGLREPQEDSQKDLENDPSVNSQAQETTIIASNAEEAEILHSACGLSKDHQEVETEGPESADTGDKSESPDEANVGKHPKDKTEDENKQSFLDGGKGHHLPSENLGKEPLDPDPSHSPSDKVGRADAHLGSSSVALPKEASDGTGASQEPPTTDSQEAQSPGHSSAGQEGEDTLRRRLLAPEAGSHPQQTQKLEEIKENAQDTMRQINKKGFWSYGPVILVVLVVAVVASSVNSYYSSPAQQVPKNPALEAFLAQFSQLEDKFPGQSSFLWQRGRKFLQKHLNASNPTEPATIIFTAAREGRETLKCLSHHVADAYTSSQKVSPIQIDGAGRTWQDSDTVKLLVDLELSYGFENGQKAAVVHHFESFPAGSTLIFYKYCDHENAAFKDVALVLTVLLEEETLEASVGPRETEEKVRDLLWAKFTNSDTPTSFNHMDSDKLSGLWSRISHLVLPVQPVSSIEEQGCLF

[6] = optical density change of DRC41 E. coli – strain DRC41, OD650, 24 h, E. coli filamentation project, primary screen (AID 1093);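 note: MC1000 strain lacking acrAB efflux and sulA so SOS filamentation is blocked; test concentration not given here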; details: E. coli DRC41 growth, higher = more signal, called active from +8 up or from −8 down
[7] = probe aLefty2 binding to arrayed compounds – biochemical, biotinylated probe, 635/667 nm fluorescence, primary screen (AID 1094); details: small-molecule microarray, higher = more signal;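 note: score merges spot fluorescence near 667 nm with spot signal-to-noise ratio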
[8] = system: Noggin (protein binding on small-molecule microarray); experiment: small molecules binding Noggin protein – biochemical, 635/667 nm fluorescence, primary screen (AID 1095); details: 635 nm fluorescence, higher = more signal;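 note: score merges 667 nm feature fluorescence with signal to noise over triplicate slides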
[9] = target: Neurogenic locus notch homolog protein 3 (Homo sapiens) (UniProt Q9UM47); experiment: small molecules binding NOTCH3 protein – biochemical, 635/667 nm fluorescence, primary screen (AID 1096); details: small-molecule microarray, 635 nm fluorescence, higher = more signal
Chain of Neurogenic locus notch homolog protein 3 (Homo sapiens) (Q9UM47 whole entry, looked up): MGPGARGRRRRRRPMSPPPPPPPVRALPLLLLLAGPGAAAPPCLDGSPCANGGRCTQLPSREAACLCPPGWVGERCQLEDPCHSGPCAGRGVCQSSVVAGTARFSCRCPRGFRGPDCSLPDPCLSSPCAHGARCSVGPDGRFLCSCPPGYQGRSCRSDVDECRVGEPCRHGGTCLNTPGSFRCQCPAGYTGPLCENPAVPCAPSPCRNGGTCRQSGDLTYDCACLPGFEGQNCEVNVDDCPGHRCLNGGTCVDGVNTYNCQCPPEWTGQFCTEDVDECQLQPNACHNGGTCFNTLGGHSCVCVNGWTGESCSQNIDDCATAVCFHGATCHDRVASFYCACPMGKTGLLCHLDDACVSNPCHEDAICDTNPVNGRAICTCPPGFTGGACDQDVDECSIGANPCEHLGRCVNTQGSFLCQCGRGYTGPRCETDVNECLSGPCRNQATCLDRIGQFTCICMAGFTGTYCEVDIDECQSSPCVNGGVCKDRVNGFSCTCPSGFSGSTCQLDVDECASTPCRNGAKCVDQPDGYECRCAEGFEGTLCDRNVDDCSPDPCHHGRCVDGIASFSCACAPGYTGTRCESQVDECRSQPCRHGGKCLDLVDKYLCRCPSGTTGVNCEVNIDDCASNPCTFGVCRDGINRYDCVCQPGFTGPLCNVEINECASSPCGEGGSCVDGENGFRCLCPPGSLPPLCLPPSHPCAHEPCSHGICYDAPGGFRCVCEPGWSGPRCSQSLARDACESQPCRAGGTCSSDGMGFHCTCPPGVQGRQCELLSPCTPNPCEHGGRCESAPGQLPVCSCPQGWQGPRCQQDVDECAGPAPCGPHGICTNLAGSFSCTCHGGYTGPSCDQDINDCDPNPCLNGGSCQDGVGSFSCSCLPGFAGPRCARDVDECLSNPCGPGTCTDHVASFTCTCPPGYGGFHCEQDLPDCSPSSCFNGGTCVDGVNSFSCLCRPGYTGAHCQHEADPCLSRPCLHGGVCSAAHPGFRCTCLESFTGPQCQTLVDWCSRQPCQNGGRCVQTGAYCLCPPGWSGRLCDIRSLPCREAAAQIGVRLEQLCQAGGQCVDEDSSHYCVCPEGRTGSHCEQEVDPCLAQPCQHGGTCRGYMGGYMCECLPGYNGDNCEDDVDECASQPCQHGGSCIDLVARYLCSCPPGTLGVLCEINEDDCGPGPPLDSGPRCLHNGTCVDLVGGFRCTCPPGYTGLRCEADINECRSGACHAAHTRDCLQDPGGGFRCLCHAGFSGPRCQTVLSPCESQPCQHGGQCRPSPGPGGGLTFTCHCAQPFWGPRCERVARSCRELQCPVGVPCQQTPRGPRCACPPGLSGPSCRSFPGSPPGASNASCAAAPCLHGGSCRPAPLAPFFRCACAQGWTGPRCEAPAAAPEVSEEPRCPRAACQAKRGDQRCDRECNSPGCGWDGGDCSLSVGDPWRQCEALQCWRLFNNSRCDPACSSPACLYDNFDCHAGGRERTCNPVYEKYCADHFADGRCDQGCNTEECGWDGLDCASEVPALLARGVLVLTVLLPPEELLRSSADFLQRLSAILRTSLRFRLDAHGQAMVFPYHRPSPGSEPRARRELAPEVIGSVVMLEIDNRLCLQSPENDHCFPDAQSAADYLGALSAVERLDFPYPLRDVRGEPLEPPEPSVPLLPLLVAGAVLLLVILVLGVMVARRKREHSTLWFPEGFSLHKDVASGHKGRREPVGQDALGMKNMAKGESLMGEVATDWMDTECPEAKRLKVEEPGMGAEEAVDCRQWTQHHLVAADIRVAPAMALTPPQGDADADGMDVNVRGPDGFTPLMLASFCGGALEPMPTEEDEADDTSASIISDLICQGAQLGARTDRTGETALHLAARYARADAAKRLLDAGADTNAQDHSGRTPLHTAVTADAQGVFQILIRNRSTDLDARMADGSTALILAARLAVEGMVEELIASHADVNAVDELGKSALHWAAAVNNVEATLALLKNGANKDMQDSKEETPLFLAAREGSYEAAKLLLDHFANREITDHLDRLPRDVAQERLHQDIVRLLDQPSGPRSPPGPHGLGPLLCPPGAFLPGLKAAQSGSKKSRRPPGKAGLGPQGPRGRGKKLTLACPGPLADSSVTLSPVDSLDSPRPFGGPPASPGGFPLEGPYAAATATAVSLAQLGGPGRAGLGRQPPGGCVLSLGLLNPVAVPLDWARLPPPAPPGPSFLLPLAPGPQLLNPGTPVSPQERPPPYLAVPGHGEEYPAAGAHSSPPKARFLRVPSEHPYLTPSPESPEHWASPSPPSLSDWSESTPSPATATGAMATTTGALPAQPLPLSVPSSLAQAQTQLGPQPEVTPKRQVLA

[10] = probe aEGFR binding to arrayed compounds – biochemical, biotinylated probe, 635/667 nm fluorescence, primary screen (AID 1097); details: small-molecule microarray, higher = more signal;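 note: probe is a biotinylated anti-EGFR antibody binding compounds printed on slides; score combines fluorescence near 667 nm and signal to noise of each spot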

Structure (SMILES)	composite z-score [1]	z-score [2]	z-score [3]	z-score [4]	composite z-score [5]	z-score [6]	composite z-score [7]	composite z-score [8]	composite z-score [9]	composite z-score [10]
C[C@]1(C(=O)NCC(F)(F)F)c2ccccc2C(=O)N(Cc2cc(C(F)(F)F)cc(C(F)(F)F)c2)[C@H]1c1ccc(CO)cc1	0.594	0.182 (inactive)	-0.0136 (inactive)	-0.0066 (inactive)	1.35	1.07 (inactive)	-0.114	-0.736	-0.802	-0.11
C=CC[C@]12N=C(c3ccc(OCCCO)cc3)O[C@H]1c1ccccc1N(CCC)C2=O	1.55	-1.42 (inactive)	-2.04 (inactive)	-1.06 (inactive)	2.96	0.544 (inactive)	0.15	1.2	1.11	0.198
COC(=O)[C@@]1(Cc2ccc(OC)cc2)[C@H]2c3cc(C(=O)N(C)C)n(Cc4c(CO)[nH]cc(C)c4=O)c3C[C@H]2CN1C(=O)c1ccccc1	-0.922	0.0886 (inactive)	0.95 (inactive)	-0.622 (inactive)	3.22	-1.28 (inactive)	0.334	0.0072	0.0193	0.215
CCOC(=O)C=C1C[C@@H](c2cccc([N+](=O)[O-])c2)O[C@@H](c2cccc([N+](=O)[O-])c2)O1	1.5	1.07 (inactive)	1.8 (inactive)	1.79 (inactive)	2.29	-0.239 (inactive)	0.91	0.327	1.12	0.246
C=CCNC(=O)[C@@H]1[C@H]2C(=O)O[C@H](c3ccccc3)[C@H](c3ccccc3)N2[C@H](c2ccc(O)cc2)[C@@]12C(=O)N(C(=O)OCCOC)c1ccc(C#CCC(C(=O)OC)C(=O)OC)cc12	1.5	1.03 (inactive)	0.405 (inactive)	0.624 (inactive)	2.11	1.19 (inactive)	-0.156	1.03	0.959	-0.027
COc1ccc(C(=O)Nc2cccc(CN3C(=O)[C@]4(O[C@H](CC(=O)N(CCO)Cc5ccccc5)[C@@H]([Si](C)(C)c5ccc(OC)cc5)[C@@H]4C)c4ccccc43)c2)cc1	1.05	1.22 (inactive)	0.706 (inactive)	3.65 (inactive)	1.69	0.854 (inactive)	0.0553	0.701	0.255	-0.0251
C=CCNC(=O)[C@H]1[C@@H]2C(=O)O[C@@H](c3ccccc3)[C@@H](c3ccccc3)N2[C@@H](c2ccc(OCCO)cc2)[C@]12C(=O)N(C(=O)OCCOC)c1ccc(C#CCNC(N)=O)cc12	1.55	1.91 (inactive)	0.996 (inactive)	4.55 (inactive)	1.97	-0.121 (inactive)	0.247	1.84	1.11	0.0173
CCCCC(=C=CC[C@H](O)c1cccc(OCCO)c1)C[C@H](O)c1cc(Cl)cc(Cl)c1O	1.53	0.59 (inactive)	-1.71 (inactive)	0.102 (inactive)	1.81	0.206 (inactive)	0.206	0.999	0.883	-0.112
COCCOC(=O)N1C(=O)[C@@]2(c3cc(C#CCC(C(=O)OC)C(=O)OC)ccc31)[C@H](C(N)=O)[C@H]1C(=O)O[C@H](c3ccccc3)[C@H](c3ccccc3)N1[C@@H]2c1ccccc1OCCO	1.55	-2.36 (inactive)	-1.12 (inactive)	2.65 (inactive)	1.89	0.533 (inactive)	-0.204	1.56	1.06	-0.0661
C=C(/C=C\CNS(=O)(=O)c1ccc(C)cc1)[C@H](O)[C@H]1CCCN1S(=O)(=O)c1ccccc1[N+](=O)[O-]	-0.196	1.89 (inactive)	1.09 (inactive)	35.1 (active)	0.782	0.753 (inactive)	-0.139	0.177	0.221	-0.0567
C#CCN(C(=O)OC(C)(C)C)[C@H](CO)c1ccccc1	0.738	-0.365 (inactive)	-2.99 (inactive)	0.368 (inactive)	0.444	-0.223 (inactive)	-0.235	0.582	0.524	-0.198
C=C[C@H](C)[C@@H](OC(=O)Nc1ccc(SC)cc1)c1ccc(OCCO)cc1	0.191	0.613 (inactive)	-0.583 (inactive)	1.92 (inactive)	1.84	0.441 (inactive)	-0.0391	1.05	0.487	-0.225
O=C1NC(=O)C2C1C=CC(C(O)C1CCCCC1)N2Nc1ccccn1 (stereo not given)	0.327	0.459 (inactive)	0.633 (inactive)	0.117 (inactive)	2.43	-1.5 (inactive)	0.0078	-0.401	0.492	-0.104
CCN1C(=O)C2CC(=O)C3C(CN(S(=O)(=O)c4ccc(C)cc4)C3c3ccc(C)cc3)C2C1=O (stereo not given)	0.751	-0.01 (inactive)	0.616 (inactive)	0.627 (inactive)	2.75	0.398 (inactive)	-0.0176	-0.841	0.627	-0.0089
C=CC[C@H](O)c1ccc(O)c(F)c1	-0.255	-0.63 (inactive)	-0.722 (inactive)	-1.56 (inactive)	-1.36	-0.53 (inactive)	-0.103	-0.529	-0.579	-0.115
COc1ccc([Si](C)(C)[C@@H]2[C@@H](CC(=O)N(CCO)Cc3ccccc3)O[C@]3(C(=O)N(Cc4cccc(I)c4)c4ccccc43)[C@H]2C)cc1	1.46	-0.0171 (inactive)	1.27 (inactive)	3.46 (inactive)	0.444	0.645 (inactive)	0.0553	1.51	1.07	0.0102
CCCCCN1CC=CC23O[C@@H]4/C=C\CCCOC(=O)C4[C@H]2C(=O)N(CCCCCO)[C@@H]3C1=O (stereo not given in full)	-0.409	-0.557 (inactive)	-0.383 (inactive)	-1.39 (inactive)	-2.15	1.62 (inactive)	-0.159	-0.636	-0.0581	-0.175
C=CCNC(=O)[C@H]1[C@@H]2C(=O)O[C@@H](c3ccccc3)[C@@H](c3ccccc3)N2[C@@H](c2ccc(OCCO)cc2)[C@]12C(=O)Nc1ccc(C#Cc3ccc(OC)cc3)cc12	1.56	3.23 (inactive)	2.1 (inactive)	5.57 (inactive)	2.75	0.741 (inactive)	0.326	1.27	1.11	0.166
O=C1C2C=CC(C(O)c3ccccn3)N(Nc3ccc([N+](=O)[O-])cc3)C2C(=O)N1c1ccccc1 (stereo not given)	0.379	-0.931 (inactive)	0.587 (inactive)	-0.622 (inactive)	1.12	-1.36 (inactive)	-0.248	-0.493	0.772	-0.047
CC(=O)NCCCC[C@@H]1NC(=O)[C@H]2C[C@@H](C(=O)NCCCCCN)[C@@H](c3ccc(O)cc3)N2C1=O	1.07	0.447 (inactive)	-0.121 (inactive)	1.01 (inactive)	2.05	-0.475 (inactive)	0.0158	1.35	0.284	0.0209
O=C1O[C@H](c2ccccc2)[C@H](c2ccccc2)N2[C@H]1[C@@H](C(=O)N1CCCCCCC1)[C@]1(C(=O)Nc3ccc(C#CCCO)cc31)[C@H]2c1ccc(O)cc1	1.54	0.6 (inactive)	-0.36 (inactive)	1.45 (inactive)	5.04	2.08 (inactive)	1.78	0.731	1.02	1.38
